Bioassay records deposited in PubChem BioAssay by National Center for Advancing Translational Sciences (NCATS).
FLuc counter = counter-screen for miR-21 project: firefly luciferase inhibitors or activators. P08659. purified FLuc, Km substrates, luminescence inhibition. Potency, µM (highest dose often 57.5 µM), usual class: inhibitors. hit rate 6.9% among 360,000. AID 588342; also: nearly all actives have a fitted effect of over 55% in size
Target sequence (P08659 whole entry, looked up): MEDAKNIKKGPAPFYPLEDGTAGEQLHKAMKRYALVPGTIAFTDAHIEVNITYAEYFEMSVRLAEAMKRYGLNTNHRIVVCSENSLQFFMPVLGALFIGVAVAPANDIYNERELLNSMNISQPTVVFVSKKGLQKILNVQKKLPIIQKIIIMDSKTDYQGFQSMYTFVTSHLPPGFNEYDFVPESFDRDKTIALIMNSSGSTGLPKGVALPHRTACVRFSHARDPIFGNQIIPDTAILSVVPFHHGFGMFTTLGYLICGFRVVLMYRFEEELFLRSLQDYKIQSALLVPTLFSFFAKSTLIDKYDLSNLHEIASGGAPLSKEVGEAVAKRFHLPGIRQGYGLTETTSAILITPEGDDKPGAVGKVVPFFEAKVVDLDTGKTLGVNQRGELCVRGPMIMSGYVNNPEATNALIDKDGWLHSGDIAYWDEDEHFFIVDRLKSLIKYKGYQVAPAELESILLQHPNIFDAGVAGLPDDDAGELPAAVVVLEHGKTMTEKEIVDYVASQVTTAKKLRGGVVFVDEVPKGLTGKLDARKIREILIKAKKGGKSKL
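Biochemical qHTS of compounds, final roughly 60 µM downward over six points, against 10 nM purified firefly luciferase using Km concentrations of substrates (10 uM D-luciferin, 10 uM ATP) in Tris acetate pH 7.5 buffer; luminescence output.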
ELG1 genotox = induces genotoxicity in HEK293T cells with luciferase-tagged ELG1; HEK293T ELG1-luciferase reporter, luminescence, 16 h; Potency, µM (titrated, usually from 46 µM), actives largely listed as activators; hit rate 1.3% among 330,000; AID 504466; also: nearly all actives have a fitted effect of over 60% in size
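DMSO vehicle served as control against compound-treated ELG1-luciferase HEK293T cells; exposure lasted 16 hr at 37 °C and 5% CO2, followed by ONE-Glo luminescence detection after 30 min.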
Rab9 promoter act = activators of Rab9 promoter. Huh7 Rab9 promoter-luciferase reporter, luminescence, 24 h. Potency, µM (doses to about 9.22 µM), usual class: activators. hit rate 2.8% among 320,000. AID 485297; also: nearly all actives have a fitted effect of over 60% in size
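Cell-based reporter: Huh7 stable for Rab9 promoter-driven luciferase, plated in reduced-serum medium with 10% FBS at 1500 cells/well, compound-treated 24 h at 37 °C, luminescence read after 10 min reagent.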
SMN2 splice enh = SMN2 splice variant enhancement. HEK293 SMN2-luciferase splicing reporter, luminescence, 30-36 h. hit rate 2.8% among 210,000. Potency, µM (titrated, usually from 46.1 µM), most hits filed as activators. AID 1458; also: nearly all actives have a fitted effect of over 55% in size
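HEK293 cells carry an SMN2 […]–luciferase reporter in which exon 7 inclusion puts luciferase in frame. Cells were plated 10-12 h before compound addition, then incubated 30-36 h at 37C. ONE-Glo luminescence was read; sodium butyrate at 4.5 mM final served as control.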
NPC1 prom act = activates the NPC1 promoter | Huh7 NPC1 promoter luciferase reporter, 24 h | Potency, µM (doses to about 9.22 µM), usual class: activators | hit rate 2.4% among 320,000 | AID 485313; also: nearly all actives have a fitted effect of over 60% in size
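Quantitative HTS used a cell-based reporter: Huh7 cells stably bearing the NPC1 promoter upstream of luciferase were treated with compounds for 24 h, and promoter activation was read as luminescence.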
Luc counter = Kinase-Glo luciferase inhibition (counter-screen) | AID 1379 | Kinase-Glo luciferase, ATP luminescence, 8 min | Potency, µM (series often up to 38.3 µM), hits mostly inhibitors | Q27757 | hit rate 0.28% among 200,000; also: nearly all actives have a fitted effect of over 60% in size
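Substrate mix (final 50 mM imidazole pH 7.2, 50 mM KCl, 7 mM MgCl2, 10 uM ATP, 0.01% Tween 20, 0.05% BSA) plus pin-tool compound, then Kinase-Glo detection mix; 8 min ambient, luminescence read.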
Of the large screens only hits and unclear results are named; the others gave an inactive call. Compounds with a hit are over-represented: about 7.5% of the library has one in this group of screens. Calls follow the shape of the dose curve; as a rule, active = well fitted curve in the direction sought with a large enough effect; inconclusive = small, poorly fitted or top-dose-only effect, or another doubt; inactive = no such curve, though single readings can be large; an effect the other way counts as inactive or inconclusive.

Fc1c(F)c(F)c(N=Cc2ccc3ncccc3c2)c(F)c1F	FLuc counter 6.7µM
COc1ccc([N+](=O)[O-])cc1C(=O)Nc1ccc(OCC(=O)N2CCOCC2)cc1	none
CCc1ccc(NC(=O)c2noc3c2CCCCC3)cc1	FLuc counter 2.1µM, ELG1 genotox inconclusive, Rab9 promoter act 0.63µM, SMN2 splice enh 10µM, NPC1 prom act 0.71µM
c1ccc(-n2cnc3cc(NCc4ccco4)ccc32)cc1	FLuc counter 9.5µM, ELG1 genotox inconclusive, Rab9 promoter act inconclusive, SMN2 splice enh 13µM, NPC1 prom act inconclusive
Cc1nc2ccccn2c1C(=O)N/N=C/c1cc(C)n(-c2ccc(Cl)cc2)c1C	FLuc counter 21µM
Cc1ccc(NC(=O)c2noc3c2CCCCC3)cc1	FLuc counter 9.5µM, ELG1 genotox inconclusive, Rab9 promoter act 0.5µM, SMN2 splice enh 11µM, NPC1 prom act 0.56µM
O=C(Nc1ccc(Cl)cn1)c1ccc(COc2ccccc2Br)o1	FLuc counter inconclusive, Rab9 promoter act inconclusive, SMN2 splice enh 13µM
CC(C)CNC(=O)c1cc(S(=O)(=O)N2CCOCC2)ccc1N1CCCC1	none (no result: SMN2 splice enh, Luc counter)
Cc1ccc(-c2nc3ccccn3c2C=O)cc1	FLuc counter 21µM, ELG1 genotox inconclusive, Rab9 promoter act 3.5µM, NPC1 prom act inconclusive (no result: SMN2 splice enh)
Cc1cc(-c2onc(C)c2C(=O)O)no1	none (no result: SMN2 splice enh, Luc counter)
NC(=O)N1CCN(C(=O)c2ccco2)CC1	none
Cc1cc(/C=C2\C(=N)N3C(SCc4ccccc4)=NSC3=NC2=O)c(C)n1Cc1ccccc1	FLuc counter 21µM
Cn1c(=O)n(C)c2cc(C(N)=O)ccc21	SMN2 splice enh 22.4µM
CCc1c(C(=O)N/N=C/c2cccs2)nnn1-c1nonc1N	FLuc counter 12µM (no result: SMN2 splice enh, Luc counter)
COc1ccc(CCNc2nc(-c3ccncc3)cs2)cc1OC	FLuc counter 21µM (no result: SMN2 splice enh, Luc counter)
Cc1ccc(S(=O)(=O)N2CCC(=O)N(CCOCc3ccc(Cl)cc3)CC2)cc1	none
COc1ccc(CN2CCc3c(c(=O)n4ncc(C(=O)N5CCN(c6ccccc6F)CC5)c4n3C)C2)cc1	none (no result: ELG1 genotox, Rab9 promoter act, SMN2 splice enh, NPC1 prom act, Luc counter)
CN1CCc2c(sc3c2C(=O)NC(c2ccco2)N3)C1 (stereo not given)	none
Cc1ccc(OCC(=O)Nc2ccc3nn(-c4ccc(C)cc4)nc3c2)cc1	SMN2 splice enh inconclusive (no result: ELG1 genotox, Rab9 promoter act, NPC1 prom act, Luc counter)
CC(C)(C)OC(=O)C[C@@H]1C/C=C\C[C@H](CC(=O)NCCO)C(=O)N[C@@H](Cc2ccccc2)COC1=O	none (no result: FLuc counter, Rab9 promoter act, SMN2 splice enh, NPC1 prom act, Luc counter)
O=C(Nc1ccc(C(=O)N2CCOCC2)cc1)Nc1cccc2ccccc12	FLuc counter 15µM, ELG1 genotox inconclusive
CNC(=S)N/N=C/c1c(C)nn(-c2ccc(F)cc2)c1Cl	none
COC1=C/C(=C/c2c(N)n3nc(CC(=O)N4CCCC4)sc3nc2=O)C=CC1=O	none (no result: SMN2 splice enh, Luc counter)
COc1ccc(/C=C2\CCc3ccccc3C2=O)cc1Cn1nc(C)cc1C	FLuc counter 13µM
CNc1nc(NCc2ccccc2)nc(N)c1[N+](=O)[O-]	ELG1 genotox 18µM (no result: SMN2 splice enh, Luc counter)
Cc1nn2c(N)c(-c3ccccc3)cnc2c1-c1ccccc1	FLuc counter 0.95µM, ELG1 genotox inconclusive, Rab9 promoter act 1.6µM, NPC1 prom act 2.2µM (no result: SMN2 splice enh, Luc counter)
Cc1occc1C(=O)NCCc1cccc(Cl)c1	FLuc counter 21µM, ELG1 genotox inconclusive, Rab9 promoter act 4µM, SMN2 splice enh inconclusive, NPC1 prom act inconclusive
Cc1cc(C)c2c(CN3CCCCC3)cc(=O)oc2c1	FLuc counter inconclusive (no result: SMN2 splice enh, Luc counter)
Cc1ccc(NC(=O)CSCc2cc(=O)n3cc(C)sc3n2)cc1	none (no result: SMN2 splice enh, Luc counter)
COc1ccc(S(=O)(=O)N2CCC(N3CCN(Cc4ccccc4)C(=O)C3=O)CC2)cc1	none (no result: ELG1 genotox, Rab9 promoter act, SMN2 splice enh, NPC1 prom act, Luc counter)
Cc1ccc(C(=O)c2coc3c2C(=O)C(=O)c2ccccc2-3)cc1	FLuc counter inconclusive, ELG1 genotox 14.1µM
O=C(Nc1ccccc1)c1ccc2nc(-c3ccco3)c(-c3ccco3)nc2c1	none
Cc1cccc(CNc2cc(-c3cccnc3)ncn2)c1	none (no result: FLuc counter, ELG1 genotox, Rab9 promoter act, NPC1 prom act)
O=C(c1ccc2c(c1)OCO2)N1CCCC1	none
COCCN(Cc1nnc(-c2cccs2)o1)C(=O)CN1C(=O)NC2(CCCCC2)C1=O	none (no result: FLuc counter, Rab9 promoter act, SMN2 splice enh, NPC1 prom act, Luc counter)
CCOc1ccc(-c2nc(-c3ccccc3C)no2)cc1	FLuc counter 1.07µM, ELG1 genotox 0.731µM, Rab9 promoter act 0.447µM, SMN2 splice enh 1.58µM, NPC1 prom act 0.631µM, Luc counter inconclusive
COc1ccc(/C=C/C(=O)c2cccs2)c(OC)c1	none (no result: FLuc counter, ELG1 genotox, Rab9 promoter act, SMN2 splice enh, NPC1 prom act)
O=C(Nc1ccc(Cl)cc1-c1nc2ccccc2s1)c1ccco1	none (no result: SMN2 splice enh, Luc counter)
CN(C)c1ccc(C(=S)NC2CCCCC2)cc1	FLuc counter 4.8µM, ELG1 genotox 18µM, Rab9 promoter act 2.8µM, SMN2 splice enh 11µM, NPC1 prom act 3.2µM
CC(C)NC[C@H]1CCc2cc(CO)c([N+](=O)[O-])cc2N1	none (no result: FLuc counter, ELG1 genotox, Rab9 promoter act, NPC1 prom act)
O=C(CSc1nnc(SCc2ccc(Cl)cc2)s1)N/N=C/c1ccccc1C(=O)O	FLuc counter 10.7µM (no result: SMN2 splice enh, Luc counter)
CCCn1c(N)c(N(CCOC)C(=O)Cc2ccc(S(=O)(=O)N3CCOCC3)s2)c(=O)[nH]c1=O	none (no result: SMN2 splice enh, Luc counter)
CCNc1ncc2nc(C)c(=O)n(Cc3cccc(OC)c3)c2n1	none (no result: FLuc counter, ELG1 genotox, Rab9 promoter act, NPC1 prom act)
CCOC(=O)c1[nH]c(C)c(C(=O)O)c1C	none
Cc1ccc(NC(=S)c2ccc(N(C)C)cc2)cc1	FLuc counter 1.7µM, ELG1 genotox 3.7µM, Rab9 promoter act 1.3µM, SMN2 splice enh 4.5µM, NPC1 prom act 0.89µM
COc1ccccc1-n1cnc2cc(C(=O)NCc3ccco3)ccc21	none
Cc1nn2c(-c3ccc(Cl)cc3)ccnc2c1-c1ccccc1	FLuc counter 8.49µM, NPC1 prom act inconclusive
O=C(NNC(=O)c1ccccc1-n1cccc1)c1cncc(Br)c1	none (no result: FLuc counter, Rab9 promoter act, SMN2 splice enh, NPC1 prom act, Luc counter)
